The results in this text go back to PubChem BioAssay AID449739 (Vanderbilt High Throughput Screening Facility, 2010).

Screen size: about 100,000 compounds; about 4,200 (4.2%) were called active.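 The calls were made as follows: active = single-dose well whose peak fluorescence ratio is a statistical outlier from its plate by either plate-standardised score or position-corrected B-score; inactive = the rest.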 Only a selection was taken, and actives are over-represented in it overall.

Chain of Voltage-dependent T-type calcium channel subunit alpha-1H (Homo sapiens) (O95180 whole entry, looked up): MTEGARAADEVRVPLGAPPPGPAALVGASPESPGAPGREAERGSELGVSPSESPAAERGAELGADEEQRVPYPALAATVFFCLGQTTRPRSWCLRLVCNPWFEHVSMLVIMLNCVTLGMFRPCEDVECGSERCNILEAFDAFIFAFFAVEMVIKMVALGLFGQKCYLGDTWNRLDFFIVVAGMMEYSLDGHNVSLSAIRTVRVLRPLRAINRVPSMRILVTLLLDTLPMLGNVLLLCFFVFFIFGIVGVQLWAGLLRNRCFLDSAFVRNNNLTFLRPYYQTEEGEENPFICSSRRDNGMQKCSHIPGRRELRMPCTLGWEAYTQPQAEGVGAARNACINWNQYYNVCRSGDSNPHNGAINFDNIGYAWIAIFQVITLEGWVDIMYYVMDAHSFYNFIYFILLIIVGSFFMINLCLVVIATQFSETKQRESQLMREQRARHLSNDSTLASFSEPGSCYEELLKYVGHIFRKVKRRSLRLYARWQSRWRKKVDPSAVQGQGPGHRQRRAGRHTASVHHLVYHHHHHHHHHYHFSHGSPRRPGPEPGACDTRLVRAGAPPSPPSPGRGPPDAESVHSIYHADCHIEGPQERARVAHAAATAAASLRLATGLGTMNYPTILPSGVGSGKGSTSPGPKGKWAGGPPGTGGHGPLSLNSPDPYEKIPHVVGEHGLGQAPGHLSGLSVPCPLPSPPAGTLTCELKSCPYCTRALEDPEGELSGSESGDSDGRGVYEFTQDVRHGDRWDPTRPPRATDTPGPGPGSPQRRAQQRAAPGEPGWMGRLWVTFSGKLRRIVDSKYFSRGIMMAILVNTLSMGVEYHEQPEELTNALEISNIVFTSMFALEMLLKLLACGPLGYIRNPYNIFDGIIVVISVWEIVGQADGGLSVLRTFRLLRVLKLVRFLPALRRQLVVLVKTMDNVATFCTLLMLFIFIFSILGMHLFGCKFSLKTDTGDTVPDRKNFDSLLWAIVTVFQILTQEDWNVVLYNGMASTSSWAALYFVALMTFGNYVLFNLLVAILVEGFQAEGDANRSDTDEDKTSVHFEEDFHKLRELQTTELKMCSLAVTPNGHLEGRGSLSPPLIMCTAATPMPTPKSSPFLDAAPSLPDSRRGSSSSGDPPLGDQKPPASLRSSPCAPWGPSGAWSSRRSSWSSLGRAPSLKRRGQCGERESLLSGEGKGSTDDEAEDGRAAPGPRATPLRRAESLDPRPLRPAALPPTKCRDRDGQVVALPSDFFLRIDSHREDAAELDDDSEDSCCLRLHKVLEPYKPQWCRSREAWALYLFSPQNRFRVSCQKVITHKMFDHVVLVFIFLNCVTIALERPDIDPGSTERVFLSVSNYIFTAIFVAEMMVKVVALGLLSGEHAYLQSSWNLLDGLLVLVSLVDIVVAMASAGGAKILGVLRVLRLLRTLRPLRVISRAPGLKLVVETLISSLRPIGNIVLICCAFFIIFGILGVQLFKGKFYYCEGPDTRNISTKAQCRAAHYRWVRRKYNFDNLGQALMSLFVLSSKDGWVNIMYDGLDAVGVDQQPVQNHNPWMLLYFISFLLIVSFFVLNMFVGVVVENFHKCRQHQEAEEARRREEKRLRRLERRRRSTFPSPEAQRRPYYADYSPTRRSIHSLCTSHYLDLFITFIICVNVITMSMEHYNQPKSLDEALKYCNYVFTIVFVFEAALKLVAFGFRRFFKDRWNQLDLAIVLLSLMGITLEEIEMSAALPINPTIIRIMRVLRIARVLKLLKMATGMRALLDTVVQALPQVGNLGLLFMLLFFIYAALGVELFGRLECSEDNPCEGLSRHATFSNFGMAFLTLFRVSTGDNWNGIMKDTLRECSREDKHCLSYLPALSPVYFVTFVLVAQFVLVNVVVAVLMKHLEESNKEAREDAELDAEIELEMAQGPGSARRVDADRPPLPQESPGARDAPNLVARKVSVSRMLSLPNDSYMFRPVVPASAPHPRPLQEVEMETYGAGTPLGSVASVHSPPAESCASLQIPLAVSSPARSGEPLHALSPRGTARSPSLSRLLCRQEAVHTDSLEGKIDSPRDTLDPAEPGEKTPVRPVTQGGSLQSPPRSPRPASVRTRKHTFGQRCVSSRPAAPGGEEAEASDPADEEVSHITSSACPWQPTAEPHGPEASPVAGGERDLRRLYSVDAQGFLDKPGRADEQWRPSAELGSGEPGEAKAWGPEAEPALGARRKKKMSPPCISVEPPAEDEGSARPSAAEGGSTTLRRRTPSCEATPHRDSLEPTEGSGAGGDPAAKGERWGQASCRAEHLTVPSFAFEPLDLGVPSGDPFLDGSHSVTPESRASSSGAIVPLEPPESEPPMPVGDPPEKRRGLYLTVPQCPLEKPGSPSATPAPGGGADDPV

The test concerns the target Voltage-dependent T-type calcium channel subunit alpha-1H (Homo sapiens) (UniProt O95180). As to the kind of experiment: Cav3.2 calcium influx blockers – cell-based, Fluo-4 calcium fluorescence, FDSS, MLSMR library, primary screen (AID 449739). The following applies: Cav3.2-expressing cells, at 10 µM, stronger effect = lower value.
For the compound `COC(=O)C1(O)CC(C(C)C)=NN1C(=O)c1ccc(Cl)cc1` (stereo not given), the B-score is -0.542 (inactive).

As for `Cc1nc(NC(=O)c2cccc(Cl)c2)sc1-c1csc(Nc2cccc(Cl)c2)n1`, the B-score is 1.63 (inactive). The same measure for `CC(C)(C)NC(=O)NC(=O)COC(=O)CCC1CCCCC1`: -0.871 (inactive); for `O=C(Nc1ccccc1)OCc1cn(-c2ccc(Cl)cc2)nn1`: -0.643 (inactive); for `Cc1ccc(SCCN2C(=O)NC(C)(C)C2=O)cc1`: 0.269 (inactive).

As to `Cc1[nH]n(-c2cccc(Cl)c2)c(=O)c1-c1ccc(Cl)cc1`, the B-score is -7.48 (active). With `O=C(Cc1ccccc1)N/N=C/c1ccc(Cl)cc1Cl`, the B-score was -0.673 (inactive). Consider `CCO[C@H]1OC(C(=O)N2CCOCC2)=C[C@@H](c2ccc3c(c2)OCO3)[C@@H]1CCCO`, for which the B-score was -0.694 (inactive).

On to `CC1(OC(=O)C2CCCC2)C(=O)C=C2C=C(c3ccc(C#N)cc3)OC=C2C1=O` (stereo not given), for which the B-score is -0.314 (inactive). For `O=C(Cc1ccc(S(=O)(=O)N2CCOCC2)s1)NCCC(c1ccccc1)c1ccccc1`, the B-score is -6.74 (active). Turning to `COC(=O)CN(C(=S)Nc1ccc(Cl)cc1)C1CC(=O)N(c2ccc(OC)cc2)C1=O` (stereo not given), the B-score is -0.0552 (inactive). As to `CCC(C)NC(=O)c1c(N)n(/N=C/c2cccs2)c2nc3ccccc3nc12` (stereo not given), the B-score is -0.663 (inactive). Take `COc1cccc(N(CC(=O)NC2CCCC2)C(=O)Cn2nnc(-c3ccc(C)cc3)n2)c1`: the B-score was -4.56 (active).

As to `Cc1ccc(C)n1C(Cc1ccccc1)C(=O)O` (stereo not given), the B-score was 1.91 (inactive). `COC(=O)c1ccc(NC(=O)CN(c2ccc(C)cc2)S(=O)(=O)c2c(C)n[nH]c2C)cc1`: the B-score was -2.02 (inactive). Take `CC1CCN(C(NC(=O)c2ccco2)C(=O)c2ccccc2)CC1` (stereo not given): the B-score was -1.33 (inactive). The figure for `O=C(CC(Cc1ccccc1)C(=O)O)NCCc1ccc2c(c1)OCO2` (stereo not given) is -0.225 (inactive); for `O=C(Cc1ncc(C(F)(F)F)cc1Cl)Nc1cccc(Br)c1` it is -4.67 (active); for `NC(=O)N1CCCC1C(=O)Nc1ccc(Cl)c(Cl)c1` (stereo not given) it is -0.377 (inactive). Take `CCCCCCc1cc2cc(-c3nnc(-c4ccccc4)o3)c(=O)oc2cc1O`: the B-score is -8.89 (active). Take `O=C(CSc1nc(C2CC2)nc2ccccc12)Nc1ccc2c(c1)OCCO2`: the B-score was 0.0431 (inactive). Consider `COc1ccc(-c2nc(CS(=O)CC(=O)N3CCc4ccccc4C3)c(C)o2)cc1` (stereo not given), for which the B-score is 0.115 (inactive). `COC(=O)Cn1c2ccc(C)cc2c2nc(C)sc21`: the B-score is 1.71 (inactive). With `Cc1nnc(NC(=O)CSc2nc(C3CCCCC3)nc3ccccc23)s1`, the B-score was -0.12 (inactive). Turning to `CC(=O)NC(Cc1c[nH]c2ccccc12)C(=O)O` (stereo not given), the B-score is 1.52 (inactive).
